# Experimental data published in PubChem BioAssay (NCATS).
# Values joined by “and” are separate entries in the source; they are usually repeats but may differ in a detail not shown here. Equal entries are not always repeated. Records with an inconclusive call do not appear.
# Test: qHTS assay for small molecule agonists of retinoid X receptor alpha signaling (AID 588544)
# Details: HEK293T RXRa-UAS-bla, beta-lactamase reporter, 18 h; 530 nm emission
# Text: NIH Chemical Genomics Center [NCGC] U.S. Environmental Protection Agency [EPA] National Institutes of Environmental Health Sciences [NIEHS] National Toxicology Program [NTP] NCGC Assay Overview The Retinoid X receptor (RXR), a nuclear hormone receptor is expressed in liver, spleen, placenta, epidermis, central nervous system. These receptors are able to form homo and heterodimers with other nuclear receptors and due to this heterodimerizing ability, RXR functions as master regulators producing diverse physiological effects. Three subtypes of RXR exist; alpha, beta and gamma. Retinoid X receptor alpha (RXR-alpha) has potential roles in metabolic signaling pathways, skin alopecia, dermal cysts, cardiac development, insulin sensitization etc. Therefore screening environmental chemicals on RXR-alpha signaling can be used for the studies focused on such therapeutic applications.
# NCGC Assay Protocol Summary Using a beta-lactamase reporter-gene under control of Retinoid X receptor--alpha (RXR-alpha) response element, a cell-based assay [GeneBLAzer (RXR-alpha -UAS-bla assay developed by Invitrogen] was used to measure RXR-alpha ligands signaling. GeneBLAzer RXR-alpha -UAS-bla HEK293T cells were used with assay medium containing 2% charcoal-stripped FBS. The assay was performed in clear bottom black Greiner 1536-well plates. 9-cis-retinoic acid was used in the screen as the positive control. Library compounds were measured for their ability to stimulate the reporter gene activity. Compounds were screened in a titration series in 1536-well format. The fluorescence intensity (405 nm excitation, 460/530 nm emission) was measured using an EnVision plate reader. Data was normalized relative to 9-cis-retinoic acid control (500 nM, 100%), and DMSO only wells (basal, 0%). Concentration-response titration points for each compound were fitted to the Hill equation yielding concentrations of half-maximal stimulation (EC50) and maximal response (efficacy) values. qHTS protocol for RXR-alpha beta-lactamase assay in agonist mode [Step] [Parameter] [Value] [Description] 1. Reagent; 6 uL; 2500 cells/well 2. Incubation; 37 C for 4 hrs 3. Compounds; 23 nL; 0.59 nM to 92 uM 4. Controls (9-cis-retinoic acid); 23 nL, - One column with dose response, start 38 uM, 1:3 dilutions in duplicates - Final concentrations of 500 nM and 50 nM in two columns 5. Incubation; 37 C for 18 hrs 6. Detection reagent; 1 uL of CCF4-dye 7. Incubation; RT for 2 hrs 8. Detection; Fluorescence; Envision plate reader
row,Structure (SMILES),max response
1,C#CCO,3.2%
2,CC(C)(C)C(=O)[C@@H](Oc1ccc(Cl)cc1)n1cncn1,9.03%
3,CCOc1nc(C(Cl)(Cl)Cl)ns1,-11.9%
4,CCC[CH2][Sn](=[O])[CH2]CCC,-5.73%
5,CC1(C)C(C=C(Cl)Cl)[C@H]1C(=O)OCc1cccc(Oc2ccccc2)c1 (stereo not given in full),-6.06%
6,CC1=C(C(=O)Nc2ccccc2)SCCO1,-2.97%
7,CCCN(CC)CC1COC2(CCC(C(C)(C)C)CC2)O1 (stereo not given),-11.3%
8,O=S(=O)(c1ccc(O)cc1)c1ccc(O)cc1,-2.49%
9,CNC(=O)Oc1cccc(N=CN(C)C)c1,1.64%
10,COCC(=O)N(c1c(C)cccc1C)[C@H](C)C(=O)OC,-8.28%
11,COP(=O)(NC(C)=O)SC (stereo not given),4.58%
12,CCC(C)n1c(=O)[nH]c(C)c(Br)c1=O (stereo not given),0.805%
13,COc1cc(Cl)c(OC)cc1Cl,-12.5%
14,CNC(=O)O/N=C(\SC)C(=O)N(C)C,-12.6%
15,O=C1NCCN1Cc1ccc(Cl)nc1,-6.75%
16,CC(C)C1(C)N=C(c2ncccc2C(=O)O)NC1=O (stereo not given),-12.1%
17,CCOP(=O)(OCC)SCS(=O)(=O)C(C)(C)C,4.6%
18,CC1(C)CC/C(=C\c2ccc(Cl)cc2)C1(O)Cn1cncn1 (stereo not given),6%
19,CCC(CC)Nc1c([N+](=O)[O-])cc(C)c(C)c1[N+](=O)[O-],4.16%
20,N#Cc1cc(I)c(O)c(I)c1,19.3%

row,Structure (SMILES),max response
1,Clc1ccc(C(Cl)(Cl)Cl)cc1,-6.16%
2,CCOc1nc(F)cc2nc(S(=O)(=O)Nc3c(Cl)cccc3Cl)nn12,3.57%
3,COC(=O)C(C)Oc1ccc(Oc2ccc(Cl)cc2Cl)cc1 (stereo not given),20.2%
4,CCOP(=S)(S)OCC,-7.79%
5,CO/N=C(/C(=O)OC)c1ccccc1COc1ccccc1C,13.9%
6,ClCc1ccccc1Cl,-22.8%
7,CCC/C(=N\OCC)C1=C(O)CC(CC(C)SCC)CC1=O (stereo not given),-4.54%
8,COP(=O)(OC)O/C(C)=C/C(=O)N(C)C,-0.0825%
9,CCN(CC)C(=O)C(C)Oc1cccc2ccccc12 (stereo not given),5.95%
10,CC1(C)Cc2cccc(O)c2O1,-1.21%
11,O=C(O)C(F)(F)C(F)(F)C(F)(F)C(F)(F)C(F)(F)C(F)(F)C(F)(F)C(F)(F)C(F)(F)F,-12.9% and -38.7%
12,CC(C)NC(=O)N1CC(=O)N(c2cc(Cl)cc(Cl)c2)C1=O,21.2%
13,O=C(O)C(F)(F)C(F)(F)C(F)(F)C(F)(F)C(F)(F)C(F)(F)C(F)(F)C(F)(F)F,1.6% and -25.9%
14,O=[N+]([O-])c1cc(C(F)(F)F)cc([N+](=O)[O-])c1Cl,2.71%
15,C=C(C)C(=O)OCC(CC)CCCC (stereo not given),-20.3%
16,CCCCOCCOC(C)=O,-13.2%
17,ClC1=C(Cl)C2(Cl)C3C4OC4C(Cl)C3C1(Cl)C2(Cl)Cl (stereo not given),2.4%
18,CC/C(=N\OC/C=C/Cl)C1=C(O)CC(C2CCOCC2)CC1=O (stereo not given),-4.82%
19,CS(=O)(=O)NC(=O)c1cc(Oc2ccc(C(F)(F)F)cc2Cl)ccc1[N+](=O)[O-],1.68%
20,CCOP(=S)(OCC)Oc1ncn(-c2ccccc2)n1,-6.39%
